A350 fluor = A350 region autofluorescence; max dye-equivalent concentration, M; 59,000 tested, 11% active; Compound autofluorescence, 340/450 nm, Alexa 350 dye-equivalents; active compounds read high; in the data active means max dye-equivalent concentration above about 10 nM; inconclusive means mostly about 1.1 nM to 9.6 nM
AID923 = qHTS Assay for Allosteric/Competitive Inhibitors of Caspase-1: Spectroscopic Profiling in AFC Spectral Region; 75,000 tested, 1.1% active; AID 923, 2007; compound fluorescence, AFC spectral region (405/520 nm); Potency, µM (top dose mostly 57.5 µM), for inactives: at the highest dose fluorescence increase, most hits filed as activators; further: potency means the concentration at half of the fitted maximal effect; 0% is about no effect
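Titrations up to 57 uM read every 20 sec for 3 min (405/520 nm) with 50 nM caspase 1 and 5 uM Ac-WEHD-AFC, pH 7.5 HEPES buffer. Fluorescence-vs-time intercept gave baseline, scaled against on-plate AFC standard.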
4-MU autofl = 4-MU region autofluorescence; compound autofluorescence, 340/450 nm, 4-MU equivalents; active compounds read high; max dye-equivalent concentration, M; 59,000 tested, 11% active; in the data active means max dye-equivalent concentration above about 10 nM; inconclusive means mostly about 1.1 nM to 9.6 nM
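Compounds in 100 mM Tris, pH 8.0, sat 15 min at room temperature before fluorescence was read at 340 nm excitation/450 nm emission; a per-plate six-point 4-MU standard curve converted signals to dye-equivalent concentration at each compound concentration.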
HADH2 inhib = blocks human hydroxyacyl-CoA dehydrogenase type II; 73,000 tested, 3.4% active; Potency, µM (titrated, usually from 57.1 µM), for inactives: at the highest dose activity change, negative = inhibition, actives largely listed as inhibitors; recombinant HADH2, NADH fluorescence, beta-hydroxybutyryl-CoA; further: potency means the concentration at half of the fitted maximal effect; on the % scale 0 is the no-effect control and ±100 the full control effect; nearly all actives have a fitted effect of over 60% in size
Target sequence (Q99714 whole entry, looked up, one chain of several): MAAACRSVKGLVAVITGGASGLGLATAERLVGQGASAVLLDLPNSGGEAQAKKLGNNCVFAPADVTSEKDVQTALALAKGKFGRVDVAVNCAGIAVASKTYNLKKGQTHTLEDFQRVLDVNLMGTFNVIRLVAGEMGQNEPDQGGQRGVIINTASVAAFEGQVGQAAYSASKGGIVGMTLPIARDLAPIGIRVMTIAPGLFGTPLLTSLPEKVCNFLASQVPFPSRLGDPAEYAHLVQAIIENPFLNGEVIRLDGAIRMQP
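Activity measured as NADH fluorescence gain (360/450 nm), taken as the change between first and last reads of a 4-min kinetic run. Conditions: pH 9.0 Tris buffer, 20 nM E. coli-expressed His-tagged enzyme, 1 mM NAD+, 90 uM beta-hydroxybutyryl-CoA; 15-min compound preincubation.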
HSD17B inh = inhibitors of human HSD17B10 dehydrogenase; Q99714; recombinant HSD17B10, NADH fluorescence kinetic; Potency, µM (titrated, usually from 57.1 µM), without a hit: at the highest dose activity change, negative = inhibition, most hits filed as inhibitors; 75,000 tested, 7.6% active; AID 893;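 further: the protocol describes HADH2 (HSD17B10) and not the HSD17B4 of the title; potency means the concentration at half of the fitted maximal effect; on the % scale 0 is the no-effect control and ±100 the full control effect; nearly all actives have a fitted effect of over 70% in size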
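20 nM HADH2, pH 9.0 Tris/Tween; cpd preinc 15 min RT; start w/ 1 mM NAD+ + 90 uM b-hydroxybutyryl-CoA; kinetic fluor ex360/em450 q30s x 4 min; delta last-first.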
CRE Fsk mod = alters forskolin-stimulated CRE reporter signaling in CHO cells; CHO CRE-bla reporter (cAMP response element driving beta-lactamase), forskolin EC10, beta-lactamase ratio; Potency, µM (series often up to 38.2 µM), without a hit: at the top dose activity change, negative = inhibition, actives largely listed as activators; 71,000 tested, 2.5% active; AID 662; active means well fitted activation curve with a large enough effect in the signal ratio, with a control signal flat, not every such curve was filed as active; inconclusive means small, poorly fitted or top-dose-only effect, or effect the other way, or a change in a side signal; the % refers to the signal ratio; further: potency means the concentration at half of the fitted maximal effect; % of control where 0% means no effect
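qHTS titration format; CRE-bla CHO reporter; stimulus EC10 NKH 477, a water-soluble forskolin. Read: CCF4 460/530 nm ratio. Potency expressed as AC50 for activators or inhibitors.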
The depositor's hits bear a star; i = inactive; ? = inconclusive; . = not tested or not shown; [ ] = another dose, or the depositor's remark. Rows were chosen to be rich in hits. Some 14% of all compounds tested hit in one or more screens of this group. Unless noted, the call rests on the fitted dose curve; in most records, active means well fitted curve in the direction sought with a large enough effect; inconclusive means small, poorly fitted or top-dose-only effect, or another doubt; inactive means no such curve, though single readings can be large; an effect the other way counts as inactive or inconclusive.

SMILES | A350 fluor | AID923 | 4-MU autofl | HADH2 inhib | HSD17B inh | CRE Fsk mod
COC(=O)[C@@]1(Cc2ccc(F)cc2)[C@H]2c3cc(C(=O)N4CCCC4)n(CCc4ccc(O)c(O)c4)c3C[C@H]2CN1C(=O)c1ccccc1 | . | -1% | . | 16µM* | 20µM* | -7%
COC(=O)C1=C(C)Nc2nc(-c3ccccc3)nn2C1c1ccc(C)o1 (stereo not given) | . | 0% | . | 5% | 0% | 13µM*
CC(=O)N(Cc1cccnc1)Cc1cc2ccccc2[nH]c1=O | i | -2% | i | 6% | ? | ?
Cn1c(CN2CCC(C(N)=O)CC2)c(C#N)c2ccccc21 | 1.2e-08M* | -2% | ? | -2% | ? | ?
CCOC(=O)CC(=O)CSc1ccc2nnc(-c3cccc(F)c3)n2n1 | ? | -1% | ? | -13% | ? | ?
CCn1cc(Br)c(C(=O)Nc2ccc(F)c(Cl)c2)n1 | . | -1% | . | 0% | -6% | -2%
CCN(CC)CCN(Cc1cc2cc(C)ccc2[nH]c1=O)C(=O)Nc1ccccc1OC | ? | 1% | i | 12% | -6% | ?
COc1cccc(-c2nnc(Nc3nc4c(F)cccc4s3)o2)c1 | 8e-08M* | 2% | 2.8e-08M* | -1% | 32µM* | ?
Nc1nc2c(c(=O)[nH]1)CN(CCCN1CCOCC1)CN2 | i | -1%[11.5 µM] | i | 7%[11.4 µM] | 0%[11.4 µM] | 5%[7.6 µM]
Cc1cccc(-c2cc3nc4c(c(N5CCCC(O)C5)n3n2)CCC4)c1 (stereo not given) | ? | 1% | ? | -3% | 6% | 13µM*
O=C(Nc1ccc2ccccc2c1)N1CCN(c2ncccc2C(F)(F)F)CC1 | i | 0% | i | -1% | 16µM* | -21%
CC1CCC(O)([C@](C)(C(=O)O)c2ccccc2)CC1 (stereo not given in full) | i | -1%[11.5 µM] | i | 3%[11.4 µM] | 10%[11.4 µM] | 0%[7.6 µM]
COC(=O)[C@@]1(Cc2ccccc2)[C@H]2c3cc(C(=O)N(C)C)n(Cc4ccc(OC)c(OC)c4)c3C[C@H]2CN1C(=O)c1ccccc1 | . | -2% | . | 10% | 12% | ?
COc1ccc(C2CC(=O)c3cnc(N4CCN(Cc5ccccc5)CC4)nc3C2)cc1 (stereo not given) | i | 4% | i | -26% | ? | ?
Cn1cccc1C(=O)N1CCC2(CCCN(Cc3nccs3)C2)CC1 | i | 7% | i | -3% | 12% | 0%
Cc1ccc(S(=O)(=O)N[C@@H](CCc2ccccc2)CC(=O)C(C)(C)C)cc1 | . | 0%[11.5 µM] | . | 0%[11.4 µM] | -1%[11.4 µM] | .
Cc1nc2sccn2c(=O)c1CCN1CCC(=C(c2ccccc2)c2ccc(F)cc2)CC1 | i | -2% | i | ? | 32µM* | ?
COc1ccc2[nH]c(=O)c(CN(Cc3ccco3)C(=O)c3ccccc3)cc2c1 | 3.2e-07M* | 5% | 2.1e-07M* | -22% | 32µM* | 4%
CN(C)c1ccc(-c2nc(NC3CCNCC3)c3ccccc3n2)cc1 | ? | 1% | ? | -8% | ? | ?
O=C(Nc1cc2nn(-c3ccccc3)nc2cc1Cl)c1ccco1 | 1.7e-07M* | 2% | 1.9e-07M* | 32µM* | ? | -11%
O=C(CON1C(=O)c2ccccc2C1=O)c1ccccc1 | i | 7%[11.5 µM] | i | 4%[11.4 µM] | -6%[11.4 µM] | 5%[7.6 µM]
CCCCn1c(=O)c(C(=O)OCC)c(O)c2ccccc21 | i | -2% | i | -6% | -4% | -11%
COc1cc(C=O)c([N+](=O)[O-])cc1OC | . | -1% | . | ? | -23% | .
O=C(CSc1ccccc1C(=O)NCCCN1CCCC1=O)NCc1ccco1 | 1.3e-07M* | 0% | 1.4e-07M* | ? | ? | -8%
Cc1ccccc1Cc1c(C)nc2c(C(=O)NCc3ccco3)cnn2c1C | 1.5e-08M* | -1% | 1.2e-08M* | 32µM* | 32µM* | ?
SMILES | A350 fluor | AID923 | 4-MU autofl | HADH2 inhib | HSD17B inh | CRE Fsk mod
COc1ccc(CN[C@H](C)C(=O)O)cc1 | i | 4%[11.5 µM] | i | 6%[11.4 µM] | -2%[11.4 µM] | 0%[7.6 µM]
COc1ccc(-c2ccc(-c3nnn(CC(C)=O)n3)cc2)cc1 | i | 1% | i | 85% | -11% | 8%
Cc1ccc(-c2nc(CS(=O)CC(=O)NCc3ccccc3)c(C)o2)cc1 (stereo not given) | . | -3% | . | -7% | -5% | -3%
Cc1coc2c1C(=O)C(=O)c1c-2ccc2c1CCCC2(C)C | . | -3% | . | . | 25µM* | .
CCOC(=O)C1=C(N)Oc2cc(C)[nH]c(=O)c2C1c1ccncc1 (stereo not given) | ? | -2% | ? | 0% | -1% | -6%
CCOc1ccc2[nH]c(=O)c(CN(CCc3ccccc3)C(=O)c3cnccn3)cc2c1 | 1.6e-08M* | 7% | 1.5e-08M* | 4% | -4% | 1%
COc1ccc(S(=O)(=O)n2nc(OC(=O)c3ccc(C)cc3)cc2N)cc1 | i | -1% | i | -8% | -15% | -12%
O=C(Nc1cccnc1)c1cc(-c2cccs2)on1 | 1.6e-08M* | 2% | 1.7e-08M* | 4% | -14% | -5%
CCC(C)(C)NC(=O)CN(C(=O)c1snc(C(N)=O)c1N)c1ccc2c(c1)OCO2 | ? | 1% | ? | 9% | -5% | -6%
N#CC1=C2SCN(Cc3ccccc3)CN2C(=O)CC1c1cccs1 (stereo not given) | . | 0% | . | 2µM* | ? | 10%
Cc1ccc(-c2ccc(=O)n(CCC(=O)NCc3ccccn3)n2)cc1 | ? | 2% | i | -13% | ? | 13%
Cc1ccc(-n2cc3c(=O)n(C)c(=O)n(C)c3c2)cc1C | i | 0% | i | -11% | -3% | 4%
COC(=O)c1cc2ccc(OC)c(OC)c2c(=O)s1 | 2e-08M* | 4% | 1.9e-08M* | 2% | -11% | ?
COC(=O)[C@H](C)NC(=O)C/C=C\[C@@H](C)[C@@H](CO)OC | . | -1%[11.5 µM] | . | 1%[11.4 µM] | 1%[11.4 µM] | .
CCC1OC(=O)C(C)[C@@H](O[C@H]2C[C@@](C)(OC)C(O)C(C)O2)C(C)[C@@H](O[C@@H]2OC(C)CC(N(C)C)C2O)[C@@](C)(O)CC(C)CN(C)C(C)C(O)[C@]1(C)O (stereo not given in full) | . | -1% | . | . | 15% | .
O=C(NCc1cccnc1)[C@@H]1[C@@H](C(=O)O)[C@H]2CC[C@@H]1O2 | i | 2%[11.5 µM] | i | 8%[11.4 µM] | 1%[11.4 µM] | -7%[7.6 µM]
CCC(c1nnnn1CC1CCCO1)N(CCN1CCOCC1)Cc1cc2cc(C)ccc2[nH]c1=O (stereo not given) | 4e-08M* | 16% | 4.2e-08M* | -5% | 25µM* | 5%
CCC(=O)Nc1cccc(-c2nc3ccccc3o2)c1 | i | -2% | i | 16% | 25µM* | 9%
CC[C@@H](CS(=O)(=O)O)[N+](=O)[O-] | i | 8%[11.5 µM] | i | -19%[11.4 µM] | 15%[11.4 µM] | ?

Bioassay records from PubChem.
